Compound activity deposited in PubChem BioAssay by National Center for Advancing Translational Sciences (NCATS).
This excerpt belongs to a sample that is enriched for hits.
nsP2pro inh – CHIKV nsP2 protease inhibition, primary qHTS; Q8JUX6; FRET peptide cleavage, nsP2pro, fluorescence 1 h; Potency, µM (top dose mostly 24.9 µM), actives largely listed as inhibitors; 1.1% of 31,000 active; AID 1964107; further: nearly all actives have a fitted effect of over 60% in size
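Purified recombinant nsP2pro (150 nM final) in 10 mM Tris-HCl pH 8.0 with 0.01% Tween 20 was preincubated 15 min at room temperature with compound (7 concentrations, up to 25 uM). FRET peptide 2 substrate (2.5 uM final) was then added; fluorescence was read after 1 h.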
CHIKV nsP2 cell – secondary cell-based test for CHIKV nsP2 protease inhibitors; 10% of 450 active; shares compounds with nsP2pro inh; cell-based CHIKV nsP2 protease reporter assay; Potency, µM (series often up to 51.1 µM), hits mostly inhibitors; further: nearly all actives have a fitted effect of over 70% in size
Target sequence (Q8JUX6 220-798 limits assumed): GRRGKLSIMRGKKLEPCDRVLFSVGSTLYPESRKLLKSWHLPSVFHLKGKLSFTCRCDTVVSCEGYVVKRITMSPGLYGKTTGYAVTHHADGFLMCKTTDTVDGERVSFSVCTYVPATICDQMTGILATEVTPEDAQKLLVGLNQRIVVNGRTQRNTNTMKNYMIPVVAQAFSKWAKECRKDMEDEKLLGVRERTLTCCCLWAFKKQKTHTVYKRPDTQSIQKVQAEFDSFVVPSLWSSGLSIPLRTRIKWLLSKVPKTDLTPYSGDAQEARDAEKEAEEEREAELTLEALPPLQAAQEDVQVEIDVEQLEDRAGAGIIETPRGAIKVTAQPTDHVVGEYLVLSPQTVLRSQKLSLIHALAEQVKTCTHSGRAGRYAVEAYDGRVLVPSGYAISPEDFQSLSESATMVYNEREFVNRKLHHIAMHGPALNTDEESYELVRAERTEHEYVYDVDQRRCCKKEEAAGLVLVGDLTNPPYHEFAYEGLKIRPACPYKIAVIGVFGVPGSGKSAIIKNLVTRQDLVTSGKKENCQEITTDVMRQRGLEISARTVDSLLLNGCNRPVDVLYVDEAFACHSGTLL
NSP2 full ctr – inhibits full-length CHIKV NSP2 enzyme | shares compounds with nsP2pro inh | Full-length CHIKV NSP2 protease enzymatic counterscreen | AID 1964101 | Potency, µM (titrated, usually from 50.7 µM), usual class: inhibitors | 39% of 410 active; further: nearly all actives have a fitted effect of over 65% in size
Furin counter – selectivity counter-screen for CHIKV nsP2 protease inhibitors: human furin; shares compounds with nsP2pro inh; Recombinant human furin enzymatic counterscreen, fluorogenic substrate; Potency, µM (top dose mostly 50.6 µM), hits mostly inhibitors; 6% of 410 active; AID 1964102
nsP2 NS23 pep – blocks CHIKV nsP2 protease cleavage of endogenous NS2/3 peptide; shares compounds with nsP2pro inh; Purified CHIKV nsP2 protease, endogenous NS2/3 peptide cleavage; Potency, µM (doses to about 51 µM), actives largely listed as inhibitors; 34% of 410 active; further: nearly all actives have a fitted effect of over 55% in size
Papain cs – inhibits papain in a CHIKV nsP2 protease selectivity counterscreen. shares compounds with nsP2pro inh. purified papain protease activity, enzymatic inhibition. Potency, µM (highest dose often 51 µM), hits mostly inhibitors. 5% of 410 active. AID 1964104
nsP2pro confirm – CHIKV nsP2 protease inhibition, confirmatory qHTS. shares compounds with nsP2pro inh. CHIKV nsP2 protease enzymatic activity, qHTS. Potency, µM (series often up to 25.5 µM), most hits filed as inhibitors. 43% of 410 active. AID 1964105; further: nearly all actives have a fitted effect of over 75% in size
HCV NS3 counter – inhibits HCV NS3/4A protease in an nsP2pro selectivity counterscreen; shares compounds with nsP2pro inh; HCV NS3/4A protease biochemical counterscreen; Potency, µM (highest dose often 50.9 µM), actives largely listed as inhibitors; 20% of 410 active; AID 1964106; further: nearly all actives have a fitted effect of over 55% in size
Large screens that a line does not name were inactive (follow-up assays come after a bar, where shown); ! = not confirmed by another sample. The call rests on the fitted dose curve.

C=C1C(=O)O[C@@H]2C[C@]3(C)[C@@H](CCC(C)=O)[C@@H]3C[C@H]12	none
CC1CCCCN1Cc1nc2c(c(=O)n(C)c(=O)n2C)n1Cc1ccc(Br)cc1 (stereo not drawn)	none
Cc1ccc2c(c1)N(C(=O)CCC(=O)Nc1ccc(F)cc1F)CC(C)O2 (stereo not drawn)	none
Cc1ccc(OCCSc2ncccn2)c(Br)c1	none
CCOC(=O)Nc1ccc(NCc2c(C)cc(C)cc2C)cc1N	nsP2pro inh inconclusive | CHIKV nsP2 cell inconclusive | NSP2 full ctr inactive | Furin counter inactive | nsP2 NS23 pep inconclusive | Papain cs inactive | nsP2pro confirm inactive | HCV NS3 counter inactive
CC(=O)OCC(=O)[C@@]1(O)CC[C@H]2[C@@H]3CCC4=CC(=O)CC[C@]4(C)[C@H]3C(=O)C[C@@]21C	none
CCn1cc(S(=O)(=O)N2CCC[C@H]2c2nc(-c3ccc(F)cc3)n[nH]2)cn1	none
O=C(NCC(=O)N1CCCC1)Nc1ccc2cnccc2c1	none
C[C@@]12C[C@@H](c3ccoc3)OC(=O)C1CC[C@]1(C)[C@H]2[C@H]2C=C[C@]1(O)C(=O)O2 (stereo partly drawn)	nsP2pro inh 5.4µM | CHIKV nsP2 cell inactive | NSP2 full ctr inactive | Furin counter inactive | nsP2 NS23 pep inactive | Papain cs inactive | nsP2pro confirm inactive | HCV NS3 counter inactive
Cc1cccc(-n2cnc3cc(C(=O)N4CCCCC4)ccc32)c1	none
CC(=O)Nc1ccc(NC(=O)c2nc(S(=O)(=O)Cc3ccc(F)cc3)ncc2Cl)cc1	nsP2pro inh inconclusive | CHIKV nsP2 cell 2.3µM | NSP2 full ctr inconclusive | Furin counter inactive | nsP2 NS23 pep 4.6µM | Papain cs inactive | nsP2pro confirm 5µM | HCV NS3 counter inactive
Cc1ccccc1C1=CCN(c2ncc(NC(=O)c3ccc(Cl)cc3)cc2C(=O)O)CC1	nsP2pro inh inconclusive | CHIKV nsP2 cell inactive
Cc1ccc(CNC(=O)c2c[nH]c3ccc(S(=O)(=O)Nc4ccc(C(C)C)cc4)cc3c2=O)cc1	none
CCCCN(C)C(=O)Cn1c(C2CC(=O)N(c3ccc(C)cc3)C2)nc2ccccc21 (stereo not drawn)	none
Fc1ccc2nc(CCC#Cc3ccccn3)cn2c1	nsP2pro inh inconclusive | CHIKV nsP2 cell inactive | NSP2 full ctr inactive | Furin counter inactive | nsP2 NS23 pep inactive | Papain cs inactive | nsP2pro confirm inactive | HCV NS3 counter inactive
CS(=O)(=O)c1ccccc1N1CCN(c2nc3c(c(=O)[nH]2)CSCC3)CC1	none
c1ccc(CN(Cc2ccccc2)Cc2nnc(-c3cc4ccccc4[nH]3)o2)cc1	none
CC(=O)c1cc([N+](=O)[O-])c(Sc2cccc(Cl)c2Cl)s1	none
O=C(CNC(=O)c1ccccc1)OC(CCc1ccccc1)C(=O)Nc1cc(C(F)(F)F)ccc1Cl (stereo not drawn)	none
COC(=O)[C@@]1(O)C=CC[C@@H]2[C@@]3(C)C[C@@H](c4ccoc4)OC(=O)[C@H]3CC[C@]21C	nsP2pro inh 2.7µM | CHIKV nsP2 cell inactive | NSP2 full ctr inactive | Furin counter inactive | nsP2 NS23 pep inactive | Papain cs inactive | nsP2pro confirm inconclusive | HCV NS3 counter inactive
COc1cccc(-c2ccc3c(N)c(C(=O)c4ccc(Br)cc4)sc3n2)c1	none
CCn1nccc1C(=O)N1CCC([C@H]2[C@@H](OC)CN2C(C)C)CC1	none
Cc1cc(NC(=O)c2ccco2)cc(-c2nc3ccccc3o2)c1O	none
CCN(CC)C(=O)[C@@H]1CCC[C@@H](NC(=O)c2ccc(OC)cc2)CN(C)C(=O)C1	none
COC(=O)C1=COC(C)C2CN3CCC4(C(=O)Nc5ccccc54)C3CC12 (stereo not drawn)	none
CCOC(=O)c1c(C)[nH]c(CCC(=O)Nc2ccccc2C(F)(F)F)c1C	none
CCCC(CCC)C(=O)NC1CC(=O)N(c2ccc3c(c2)OCCO3)C1 (stereo not drawn)	none
Clc1ccc(-c2cnc([C@@H]3COCCN3Cc3ccccc3)[nH]2)s1	none
O=c1c(Nc2ccc(Br)c(Br)c2)c(Nc2nnc(-c3ccncc3)s2)c1=O	none
Cc1cccc(-c2cc(-c3ccccc3)nc(SCC(=O)Nc3ccccc3)c2C#N)c1	none
CC(C)(C)OC(=O)N1CCN(c2ccc(NCc3coc(-c4ccc(C#N)cc4)c3)cc2)CC1	nsP2pro inh 10µM | CHIKV nsP2 cell inconclusive | NSP2 full ctr inactive | Furin counter inactive | nsP2 NS23 pep inactive | Papain cs inactive | nsP2pro confirm inactive | HCV NS3 counter inconclusive
O=C(Nc1ncc(Cc2ccc(C(F)(F)F)cc2)s1)c1ccc(-c2ccccc2)o1	none
O=C(Nc1ccc(Br)c(Br)c1)Nc1nnc(-c2cccnc2)s1	none
O=C(Nc1cccnc1)c1ccco1	none
CCN1CCN(c2ncc3c(n2)CCN(Cc2sccc2C)C3)CC1	none | CHIKV nsP2 cell inconclusive | NSP2 full ctr 11.6µM | Furin counter inactive | nsP2 NS23 pep inconclusive | Papain cs inactive | nsP2pro confirm inconclusive | HCV NS3 counter 6.51µM
Cc1ccccc1NC(=O)c1cc2sccc2n1Cc1ccc(F)cc1	none
CCC1=C(c2ccc(C)cc2)S(=O)(=O)N=C1N1CCC(C(=O)NCCc2cccc(OC)c2)CC1	none
Cc1c(C(=O)OCC2CCCC2)[nH]c2c1C(=O)CC(c1ccco1)C2 (stereo not drawn)	nsP2pro inh 4µM | CHIKV nsP2 cell inconclusive | NSP2 full ctr inactive | Furin counter inactive | nsP2 NS23 pep inactive | Papain cs inactive | nsP2pro confirm inactive | HCV NS3 counter inactive
Cn1c(NCCO)nc2c1c(=O)n(Cc1ccccc1Cl)c(=O)n2C	none
O=c1[nH]c(-c2ccc(F)cc2)nc2c1CCN(S(=O)(=O)c1cccs1)C2	none
Cc1cccc(NC(=O)N[C@@H]2N=C(c3ccccc3)c3ccccc3N(C)C2=O)c1	nsP2pro inh inconclusive | CHIKV nsP2 cell inactive | NSP2 full ctr inconclusive | Furin counter inactive | nsP2 NS23 pep inconclusive | Papain cs inactive | nsP2pro confirm inconclusive | HCV NS3 counter inactive
CC(=O)CCC1=C(C)C(O[C@@H]2O[C@H](CO)[C@@H](O)[C@H](O)[C@H]2O)C(O)CC1(C)C (stereo partly drawn)	none
